In all, about 33,000 sequences were measured (“E-score (-0.5 to 0.5)”: median about -0.0059, highest 2% from about 0.26 on). This is one part of a sample in which the highest values are shown more often than they occur.
These sequences were tested against T1, Cin5 (UniProt P40917) (assay: PBM E-score (8-mer binding enrichment) (E-score (-0.5 to 0.5)); higher = stronger / more preferred TF binding). Details: protein concentration: 100 nM; construct: GST-full length.
T1 sequence: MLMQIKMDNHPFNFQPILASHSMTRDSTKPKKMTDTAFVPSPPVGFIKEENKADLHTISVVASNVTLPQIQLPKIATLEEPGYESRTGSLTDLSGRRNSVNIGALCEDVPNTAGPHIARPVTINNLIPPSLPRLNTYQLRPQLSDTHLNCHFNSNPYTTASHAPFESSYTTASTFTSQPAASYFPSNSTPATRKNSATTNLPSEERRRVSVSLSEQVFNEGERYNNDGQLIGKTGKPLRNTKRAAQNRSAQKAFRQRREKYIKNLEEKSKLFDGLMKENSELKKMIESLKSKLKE
Method in brief: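 PURExpress in vitro transcription/translation supplied GST-tagged yeast transcription factors, either full-length or DNA-binding domain. Applied at about 100-200 nM to universal all-10-mer Agilent arrays double-stranded by primer extension, the bound protein was detected with fluorescent anti-GST. E-scores, modified Wilcoxon-Mann-Whitney statistics, were given by the Universal PBM Analysis Suite to ungapped eight-base words pooled with their reverse complements after masliner normalisation.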

Sequence | PBM E-score
ACGTTGCT | 0.188
AATAACCT | 0.061
CAGACGAA | 0.286
TATATAGA | 0.238
CGGGGCAC | -0.242
CGAGCATC | 0.0462
CTTATGCA | 0.106
AAGGCTGG | -0.277
CCCCCTTA | -0.342
CCCATATA | 0.178
ATACTGTC | 0.208
ATTAACAA | 0.274
ATAATACG | 0.213
CTGATTTC | -0.00928
CATGTAAA | -0.054
AACATAAT | 0.346
AAACCTTG | 0.072
ATCAGCAA | 0.0322
AATAATAG | 0.198
CTCAGGGA | -0.0496
AAACAATG | 0.196
GTACCGGA | -0.00967
ATGTGAGC | -0.0106
CATTAACG | 0.0883
ATAAGCTA | 0.2

Sequence | PBM E-score
AATATAGT | 0.315
CCGGAGTC | 0.014
AATTTAGG | 0.168
CGCCCCAC | 0.131
GTATAAGA | 0.0464
ATACGAAT | 0.0148
TAGATGCA | 0.0348
AGCGCTTA | 0.157
ATTCATTC | 0.299
GGACCTGA | -0.107
AAGGTATA | -0.0348
TAAGGCAA | 0.0779
CATGTTGC | -0.00801
CGTATTAA | 0.106
AATGGCAG | 0.0479
GTAAGCTA | 0.36
CAAATATA | 0.166
CATGATGA | 0.173
CAATGAAA | 0.0978
ACTACTAC | 0.00444
GCGCGGCC | -0.0214
GGCTGCAA | -0.0216
AGCAGTGA | 0.2
GCCGTGAC | -0.0205
ATAACATC | 0.189

Sequence | PBM E-score
AAATTAAA | 0.214
CACATGTG | -0.00999
CCGGTAGG | -0.163
GTATGATA | 0.275
AGAATATA | 0.105
GTGCTCGA | -0.0887
GGATCAGA | -0.042
GCGCGCGA | 0.104
AATAAATT | 0.19
CATGACAA | 0.0097
ACCTAGAC | -0.126
AGGTAATG | 0.124
AATACTGG | 0.129
AATAATGC | 0.145
AATACTAT | 0.214
TGCTTACA | 0.305
ATAACCAG | 0.0194
ATACAATC | 0.162
ATAACGAC | 0.238
AAGTATTA | 0.0531
ATGATAGG | -0.0261
ACCGCGCA | 0.151
ACTATAAC | 0.0218
GCACTCCA | -0.111
ATATAAAC | 0.255

Sequence | PBM E-score
CCACGTAA | 0.165
TTCCTAAA | -0.157
ACCTCATC | 0.0947
CACATACA | 9e-05
CAATACCA | 0.0989
AGGTCGAC | 0.102
GTTTTATA | 0.148
ATTGTTAA | 0.0779
CGTGGAAA | 0.28
CAGGGACA | -0.0907
CGTATTAC | 0.214
TATGTCAA | 0.294
GATATATA | 0.266
CATAATTA | 0.308
AAATATCA | 0.179
AATTTAGA | 0.0855
GTCCGTTA | 0.12
ATGATTTG | 0.123
AAGGGTAC | -0.137
CAATATGA | 0.118
ACTCCTAA | 0.00319
ATTACTAC | 0.145
CGTGGTCA | -0.0679
CTACCCTA | -0.101
CGCTTTTC | -0.0646

Sequence | PBM E-score
ACGTCAGT | -0.12
AATAATAC | 0.181
ATATAATA | 0.303
GTTACAAA | 0.184
ATGATTCG | 0.053
ATAATATG | 0.289
CAACCCGG | -0.222
CGAACAAG | -0.0215
CATAGTAA | 0.279
AAGAGAAG | -0.0313
TATGGCCA | 0.0804
ATGTACAA | 0.0216
TACGATGA | 0.12
ATTGTTTG | 0.168
CAACACTC | 0.105
AAATTACG | 0.171
ATTGTCGC | 0.0313
AGGCATAC | 0.0609
AGTTACTC | 0.0474
AAATAATT | 0.301
AGTAATAT | 0.306
GGGATTAA | 0.23
CATCCCGA | 0.0504
TAATGGAA | 0.281
ATACGTAC | -0.0222

Sequence | PBM E-score
CATTAATA | 0.187
AAATCCAC | 0.0254
ATAATACA | 0.35
ACGAACGG | 0.0374
ATTAATCG | 0.228
GAACGTCA | -0.161
CAAGACCA | -0.0752
CTAAGGCA | -0.173
CACTGAAA | 0.108
TATAATAA | 0.241
AATACATA | 0.278
AATTGGGG | 0.0653
GCCTATTA | 0.177
CCGCCCCA | 0.109
CTGCAAAC | -0.149
AATCGATA | 0.247
GCCGCGAC | -0.086
AAATATAT | 0.295
ATGAATGG | 0.301
ATGATATG | 0.289
AAATTATC | 0.278
GGAATCAA | 0.0945
CGAAATGA | 0.19
AACATAAA | 0.0668
ACGGCAAT | 0.273

Sequence | PBM E-score
ACTCAGAC | -0.0116
TAATTACA | 0.259
ATAAGCAA | 0.349
GCATGATA | 0.168
GAGCGGGA | -0.0794
ACTAATCT | 0.128
GAATTCTC | 0.0994
CATAATCG | 0.324
AAGTAACG | -0.0154
CCGATTAA | 0.117
CTCCCCAA | -0.00166
ATAATTTA | 0.332
AATTCACA | 0.258
ATGCTTAG | 0.313
ACAGGACG | -0.133
ATGTGCGA | -0.106
ATTTCTCA | 0.0803
AATTACAT | 0.322
CGGACTTC | -0.131
ATAAATAA | 0.321
ATAAGAAT | 0.224
ACCAAACG | -0.038
AAGCAATC | 0.165
CACCTCTA | 0.0362
ATCCGCGA | 0.015

Source: the supplement of paper PMC3334620
